According to the supplement of paper PMC6555819:

Legend:
Experiment in all cases: PBM binding z-score (relative to random genomic background probes); higher = stronger binding; sequences stand for … in GC…GCGATTGACAGCGTAGAATGAAGG
[1] = test system: PPARg:RXRa DBDmut IVT, anti-RXR (DBD mutation: RXRa K156A/R161A, NR concentration 270 nM, RXRa partner concentration 90 nM)
Method in brief: (§1)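 The probes on custom Agilent 4×180K protein-binding microarrays were double-stranded, with 34-nt variable regions bearing direct-repeat seeds, single-nucleotide variants, half-site ablations and random human genomic background sequences. Incubation lasted 1 h with ligand-free nuclear receptor dimers in PBS pH 7.4, 2% milk, 0.02% Triton X-100, 1 mM DTT, 0.2 mg/mL BSA and 0.4 mg/ml salmon testes DNA. Antibodies against each partner (one per run) detected bound dimers, and fluorescence scans were regression-normalized. Binding z-scores take the random background probes as reference.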

[2] = test system: PPARg:RXRa IVT, anti-PPARg (NR concentration 270 nM, RXRa partner concentration 90 nM)
Method in brief: as §1

[3] = test system: PPARg DBDmut:RXRa IVT, anti-PPARg (DBD mutation: PPARg1 K132A/R137A, NR concentration 270 nM, RXRa partner concentration 90 nM)
Method in brief: as §1

[4] = test system: PPARg DBDmut IVT, anti-PPARg (DBD mutation: PPARg1 K132A/R137A, NR concentration 270 nM)
Method in brief: as §1

[5] = test system: PPARg homodimer (NR concentration 180 nM)
Method in brief: as §1

[6] = test system: PXR:RXRa (NR concentration 270 nM, RXRa partner concentration 90 nM)
Method in brief: as §1

[7] = test system: PXR homodimer (NR concentration 270 nM)
Method in brief: as §1

[8] = test system: RARa:RXR (NR concentration 270 nM, RXRa partner concentration 90 nM)
Method in brief: as §1

[9] = test system: RARa homodimer (NR concentration 270 nM)
Method in brief: as §1

[10] = test system: RARb:RXRa (NR concentration 270 nM, RXRa partner concentration 90 nM)
Method in brief: as §1

[11] = test system: RARb homodimer (NR concentration 270 nM)
Method in brief: as §1

[12] = test system: RARg:RXRa (NR concentration 270 nM, RXRa partner concentration 90 nM)
Method in brief: as §1

[13] = test system: RARg homodimer (NR concentration 270 nM)
Method in brief: as §1

[14] = test system: RXRa DBDmut IVT, anti-RXR (DBD mutation: RXRa K156A/R161A, NR concentration 90 nM)
Method in brief: as §1

[15] = test system: RXRa homodimer (NR concentration 180 nM)
Method in brief: as §1

[16] = test system: THRa:RXRa (NR concentration 90 nM, RXRa partner concentration 90 nM)
Method in brief: as §1

[17] = test system: THRa homodimer (NR concentration 90 nM)
Method in brief: as §1

[18] = test system: VDR homodimer (NR concentration 270 nM)
Method in brief: as §1

| Sequence | PBM binding z-score [1] | PBM binding z-score [2] | PBM binding z-score [3] | PBM binding z-score [4] | PBM binding z-score [5] | PBM binding z-score [6] | PBM binding z-score [7] | PBM binding z-score [8] | PBM binding z-score [9] | PBM binding z-score [10] | PBM binding z-score [11] | PBM binding z-score [12] | PBM binding z-score [13] | PBM binding z-score [14] | PBM binding z-score [15] | PBM binding z-score [16] | PBM binding z-score [17] | PBM binding z-score [18] |
| --- | --- | --- | --- | --- | --- | --- | --- | --- | --- | --- | --- | --- | --- | --- | --- | --- | --- | --- |
| GGAACGAGGGCAAGTTGCTAGCAGAGTTTGATGG | 3.85 | 2.46 | -0.00966 | -0.739 | -0.336 | 0.59 | 0.303 | 0.0596 | -0.257 | 2.52 | 1.37 | 1.23 | 2.1 | 2.26 | 0.745 | 0.911 | -0.229 | 1.44 |
| TCTTGTAGATCAACAGGAGGTTAGGAAAGATCGA | 1.53 | 0.599 | 0.272 | 0.48 | -0.426 | 0.183 | -0.275 | 0.125 | 0.162 | 0.117 | 0.164 | 0.361 | 0.196 | 0.233 | 0.348 | 0.437 | -0.828 | -0.458 |
| CAAACTAGGTCAATGGTCAAAGTCGAGCCAACCA | 8.19 | 8.52 | 2.18 | 0.945 | 1.27 | 1.38 | 0.195 | 2.25 | 0.441 | 3.9 | 3.34 | 3.81 | 4.56 | 1.51 | 2.95 | 2.56 | 0.976 | 0.812 |
| CCTACTTGGCCATCAGGTCATTGATATCAACGTT | 1.33 | 1.93 | 0.603 | 0.617 | 1.82 | 1.95 | 1.62 | 2.17 | 1.76 | 2.19 | 2.89 | 2.15 | 2.12 | 1.5 | 1.43 | 3.39 | 3.64 | 2.19 |
| TGTCATAGTTCAAAGGTAACGTAAGTATCCACAC | -0.243 | 3.05 | 1.21 | 1.83 | 1.56 | 3.52 | 1.08 | 4.52 | 1.31 | 3.46 | 2.51 | 4.15 | 3.54 | 2.09 | 5.18 | 2.6 | 0.118 | 1.23 |
| ATCTAAAGGTCGAGGTGAGTATAGAGAAAGGGAA | 0.937 | 2.41 | 1.38 | 1.16 | 2.16 | 2.7 | 1.07 | 3.32 | 1.18 | 4.33 | 3.3 | 4.54 | 4.69 | 1.33 | 4.82 | 3.09 | 1.31 | 0.632 |
| CAAACTAGGTCAAGAGTTCAAAGTCCGCTTCCCG | 8.53 | 8.57 | 5.05 | 5.84 | 7.86 | 6.27 | 10.5 | 6.61 | 2.65 | 4.74 | 4.97 | 7.16 | 6.48 | 3.87 | 5.58 | 3.33 | 1.28 | 7.25 |
| CTTGCTAGGTCATGGTCAGCTAATCTACAGTATG | 4.97 | 4.72 | 0.897 | 0.605 | 1.37 | 1.45 | -0.306 | 2.48 | 0.17 | 3.66 | 3.07 | 3.94 | 4.57 | 1.95 | 2.77 | 2.96 | 1.27 | 0.195 |
| GGAACGAGGGCATTCGTGTTGATAGCATGGCGAT | 3.27 | 2.25 | -0.566 | -0.299 | 0.242 | 0.774 | 0.237 | 0.37 | -0.471 | 1.62 | 0.43 | 0.848 | 1.23 | 3.26 | 0.575 | 0.978 | -0.391 | 1.87 |
| ATCTCTAGGTAACCACGTTCAGTGAATGCCGAAC | 2.95 | 2.6 | 1.15 | 0.998 | 0.238 | -0.177 | 0.023 | -0.2 | 0.526 | 0.324 | 0.366 | 0.142 | 0.288 | -0.101 | 0.112 | 0.672 | 0.721 | 0.344 |
| ACTATTAGTTGAGACGAGTGCAACCGATAGGTTG | 0.000618 | 0.0242 | 0.728 | 0.584 | 0.204 | 1.96 | 0.737 | 0.0877 | -0.0239 | 0.0996 | -0.322 | 0.00696 | 0.277 | 0.58 | 0.199 | 0.501 | -0.775 | 1.49 |
| TCATATAAGTAAATGCTAGGTGAAAGTCCGATCT | 3.04 | 0.569 | 0.642 | 0.691 | 1.1 | 0.626 | 0.422 | 0.789 | 1.78 | 0.428 | 0.289 | 0.478 | 0.348 | 2 | 0.855 | 0.92 | 0.526 | 0.559 |
| GCAGACAGGTGAAAAGCAGGTAACTCAGGGTGGC | 0.172 | 0.778 | -0.581 | -1.28 | -0.799 | -0.441 | -0.329 | 0.143 | -0.401 | 0.42 | 0.095 | 0.178 | -0.088 | -0.616 | 0.348 | 1.28 | -0.428 | -0.329 |
| GTTAGCAGGCCATTTGGGTCACTCAATGACGGGC | 2.37 | 2.61 | -0.276 | -0.494 | -0.0267 | 0.566 | 0.185 | 0.925 | -0.249 | 1.52 | 1.8 | 1.15 | 1.5 | 0.133 | 0.847 | 1.79 | 0.575 | 0.779 |
| CGAACTAGGTCAAGGACAGTTAATCTCCGCACGC | 8.24 | 8.35 | 2.25 | 0.939 | 1.62 | 1.5 | 0.185 | 1.87 | 0.669 | 3.76 | 3.38 | 3.88 | 4.87 | 1.65 | 2.89 | 3.09 | 2.12 | 0.602 |
